From PubChem BioAssay (NCATS)
Results filed as inconclusive are left out. The source made the active and inactive calls. Unless noted, calls come from the whole dose curve; as a rule, active = well fitted curve in the direction sought with a large enough effect; inconclusive = small, poorly fitted or top-dose-only effect, or another doubt; inactive = no such curve, though single readings can be large; an effect the other way counts as inactive or inconclusive.

Legend:
[1] = target: Lysosomal acid glucosylceramidase (Homo sapiens) (UniProt P04062); experiment: Glucocerebrosidase-p2 (AID 348; in the data active = potency below about 10 µM; note: potency is the fitted concentration of half-maximal effect); settings: purified GBA, blue fluorogenic substrate, 40 min
Summary of the method: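 Normal human glucocerebrosidase (0.2 nM) with blue fluorogenic substrate (80 uM final) in citrate/phosphate pH 5.9 with 10mM sodium taurocholate, 0.01% tween-20; 40 min RT, NaOH/glycine stop; fluorescence Ex 365/Em 440; AC50 from a titration from 0.6 nM upwards.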

[2] = AP1 Signaling Pathway (AID 357; active = well fitted curve in either direction with a large enough effect, not every such curve was filed as active;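 note: ME-180 reporter cells stimulated with EGF at its EC50 level; % is set by controls: 0 for no effect and ±100 for the full control effect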); settings: ME-180 AP-1-bla reporter, EGF-induced, beta-lactamase ratio, 5 h; at 7.69 µM (top of the series) unless noted
Summary of the method: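 Modulation of EGF-driven AP-1 transcription was assessed with a beta-lactamase reporter in ME-180 cells. Compound and EC50 EGF were co-incubated 5 hours at 37 °C before 2.5-hour CCF4 loading at room temperature and dual-emission reading.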

[3] = NFAT Signaling Pathway (AID 444; active = well fitted curve in either direction with a large enough effect, not every such curve was filed as active;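 note: carbachol stimulus at about its EC50 of 1 µM final; % is set by controls: 0 for no effect and ±100 for the full control effect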); settings: Jurkat NFAT-bla M1, carbachol, beta-lactamase ratio, 5 h; at 7.69 µM (top of the series) unless noted
Summary of the method: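 Read-out: CCF4 FRET ratio (460 nm/530 nm) after 1 h RT dye loading, used for %activity and AC50 from titration series. Cells: Jurkat NFAT-β-lactamase/M1 line, treated with compound plus 1 uM carbachol for 5 h, 37 °C.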

[4] = Stat Signaling Pathway (AID 446; active = well fitted curve in either direction with a large enough effect, not every such curve was filed as active;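 note: ME-180 cervical cancer cells given 40 pM IL-6 alongside compound; SIE-controlled beta-lactamase reporter measured as 460/530 nm FRET emission ratio; % is set by controls: 0 for no effect and ±100 for the full control effect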); settings: ME-180 (cervical carcinoma) SIE beta-lactamase reporter, IL-6 stimulated, 5 h; at 7.69 µM (top of the series) unless noted
Summary of the method: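 Compound effects on IL-6-induced STAT reporter activity were measured in ME-180 cells. After overnight culture, cells were co-treated with 40 pM IL-6 for 5 hrs before beta-lactamase substrate loading at room temperature.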

[5] = target: Glucocorticoid receptor (Homo sapiens) (UniProt P04150); experiment: GR-GFP Redistribution (AID 450;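 active = compounds whose dose series gives a full or clear partial fitted curve of increased nuclear translocation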; note: potency is the fitted concentration of half-maximal effect); settings: U2OS GR-GFP nuclear translocation, laser cytometry, 2 h
[6] = target: Glucocorticoid receptor (Homo sapiens) (UniProt P04150); experiment: GR-EFC Redistribution (AID 451; calls by dose curve; note: potency is the fitted concentration of half-maximal effect); settings: CHO-K1 GR-EFC translocation, beta-gal luminescence, 2 h
Summary of the method: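 Translocation of GR-ED fusion to nuclear EA restores b-gal, read by luminescence after 1 h room-temperature detection. Engineered CHO-K1 biosensor cells, 1,000/well, exposed 2 h at 37 C to titrations up to 46 uM final.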

[7] = target: Mitogen-activated protein kinase 10 (Mus musculus) (UniProt Q61831); experiment: JNK3 AlphaScreen Assay (AID 530; active = well fitted curve in either direction with a large enough effect, not every such curve was filed as active;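 note: kinase came from lysate of stimulated human HepG2 cells; signal reports phosphorylation of biotinylated GST-cJun 1-79 at Ser73 with 10 µM ATP; % is set by controls: 0 for no effect and ±100 for the full control effect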); settings: JNK3 lysate, c-Jun phosphorylation; series mostly up to 57.1 µM
Summary of the method: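 Kinase buffer: 20 mM Tris-HCl pH 7.6, 10 mM MgCl2, 1 mM DTT, 0.1 mM Na3VO4, 0.01% Tween-20; ATP 10 uM. Substrate biotin-GST-cJun(1-79), enzyme from activated HepG2 lysates. Detection by Ser73 phospho-antibody AlphaScreen.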

[8] = target: 3',5'-cyclic-AMP phosphodiesterase 4B (Homo sapiens) (UniProt Q07343); experiment: qHTS Assay for Inhibitors of PDE-IV (AID 607; active = well fitted activation curve with a large enough effect in the main read-out, with a control signal flat, not every such curve was filed as active; note: % of control where 0% means no effect); settings: HEK293 ACTOne CNG channel cells, membrane potential fluorescence; series mostly up to 22.9 µM
Summary of the method: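 ACTOne HEK293 cells carry a modified cAMP-gated CNG channel and express endogenous PDE4; plated 1000 cells/well, compounds up to 22.9 uM final. Membrane-potential dye fluorescence (ex 535/em 590) was read; parental cells received 10 uM forskolin + 100 uM RO 20-1724.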

[9] = target: Dual specificity protein kinase CLK4 (Homo sapiens) (UniProt Q9HAZ1); experiment: qHTS Assay for Inhibitors of CDC-like Kinase 4 (Kinase-Glo Assay) (AID 1770); settings: recombinant Clk4, Kinase-Glo ATP depletion luminescence; series mostly up to 66.7 µM; note: % is set by controls: 0 for no effect and ±100 for the full control effect; nearly all actives have a fitted effect of over 65% in size
Summary of the method: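 Readout: Kinase-Glo luminescence from ATP left after a 4.5 h room-temperature reaction of 25 nM Clk4 with 100 uM RS peptide and 1 uM ATP (final). Buffer: 25 mM Tris pH 7.5, 10 mM MgCl2.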

[10] = target: Dual specificity protein kinase CLK4 (Homo sapiens) (UniProt Q9HAZ1); experiment: qHTS Assay for Inhibitors of CDC-like Kinase 4 (ADP-Glo Assay) (AID 1771); settings: recombinant CLK4, ADP-Glo luminescence; series mostly up to 80 µM; note: % is set by controls: 0 for no effect and ±100 for the full control effect; nearly all actives have a fitted effect of over 70% in size
Summary of the method: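 In this ADP-Glo format, 1 uM ATP and 100 uM RS peptide served as substrates for 25 nM Clk4 in Mg2+/EGTA/DTT/Triton buffer; reactions ran 1 hr at room temperature before luminescent ADP quantification.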

[11] = target: Dual specificity protein kinase CLK4 (Homo sapiens) (UniProt Q9HAZ1); experiment: qHTS Assay for Inhibitors of CDC-like Kinase 4 (ADP-FP Assay) (AID 1795); settings: Transcreener ADP fluorescence polarization; series mostly up to 50 µM;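 note: recombinant human CLK4 phosphorylating RS repeat peptide at 1 µM ATP; % is set by controls: 0 for no effect and ±100 for the full control effect; nearly all actives have a fitted effect of over 60% in size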
Summary of the method: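 FP readout: Orange Transcreener ADP2 tracer (4 nM) plus ADP antibody, read after 30 min at room temperature. Kinase step: 6.25 nM Clk4, 100 uM RS peptide, 1 uM ATP, pH 7.5, 1 h.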

[12] = target: Ubiquitin carboxyl-terminal hydrolase 1 (Homo sapiens) (UniProt O94782); experiment: Inhibitors of USP1/UAF1: Pilot qHTS (AID 504865); settings: purified USP1/UAF1, Ub-rhodamine cleavage fluorescence; series mostly up to 54.9 µM;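 note: rhodamine fluorescence freed from ubiquitin-rhodamine substrate followed over time; top concentration of the series differs between compounds; % is set by controls: 0 for no effect and ±100 for the full control effect; nearly all actives have a fitted effect of over 35% in size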
Summary of the method: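 1nM USP1/UAF1 + cpd, 15 min RT; start w/ Ub-Rho 150nM final; kinetic FL 480/540 nm, 6 reads q60 s. Buffer 50mM HEPES pH 7.8, 0.5mM EDTA, 1mM TCEP, 0.01% Tween-20, 0.1 mg/ml BSA.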

[13] = Primary qHTS for small molecule stabilizers of the endoplasmic reticulum resident proteome: Secreted ER Calcium Modulated Protein (SERCaMP) assay (AID 1508630); settings: SH-SY5Y GLuc-SERCaMP (Gaussia luciferase released on ER calcium loss) secretion, thapsigargin, luminescence; series mostly up to 38.4 µM; note: % is set by controls: 0 for no effect and ±100 for the full control effect
Summary of the method: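 The SH-SY5Y reporter protocol was run at 3 concentrations up to 38.3 uM (primary) or 11 concentrations (follow-up): 16 h compound, 100 nM thapsigargin for 4 h, then extracellular luciferase luminescence.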

[14] = target: Cytochrome P450 3A4 (Homo sapiens) (UniProt P08684); experiment: qHTS Assay for Activators of Cytochrome P450 3A4 (AID 885); settings: recombinant CYP3A4, Luciferin-PPXE luminescence, 60 min; series mostly up to 57.1 µM; note: nearly all actives have a fitted effect of over 65% in size
Summary of the method: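 CYP3A4 activity: Luciferin-PPXE O-dealkylation, 25uM substrate, 200mM KPO4, RT throughout. Read-out is luciferase luminescence; higher values reflect activation.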

Chain of Cytochrome P450 3A4 (Homo sapiens) (P08684 whole entry, looked up): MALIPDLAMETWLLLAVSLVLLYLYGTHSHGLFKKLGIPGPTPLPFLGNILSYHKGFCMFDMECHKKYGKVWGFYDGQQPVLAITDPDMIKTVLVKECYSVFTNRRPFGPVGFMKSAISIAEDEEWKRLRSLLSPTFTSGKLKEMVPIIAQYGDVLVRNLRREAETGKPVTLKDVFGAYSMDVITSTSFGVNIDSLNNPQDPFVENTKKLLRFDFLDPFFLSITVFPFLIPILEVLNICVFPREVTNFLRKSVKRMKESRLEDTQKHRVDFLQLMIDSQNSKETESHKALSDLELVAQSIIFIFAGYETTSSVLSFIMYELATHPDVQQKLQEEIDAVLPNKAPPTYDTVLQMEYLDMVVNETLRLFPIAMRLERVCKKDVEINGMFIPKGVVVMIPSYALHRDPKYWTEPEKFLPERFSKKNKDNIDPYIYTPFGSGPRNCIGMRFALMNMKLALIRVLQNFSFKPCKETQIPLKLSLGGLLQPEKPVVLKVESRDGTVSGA
Chain of Ubiquitin carboxyl-terminal hydrolase 1 (Homo sapiens) (O94782 whole entry, looked up): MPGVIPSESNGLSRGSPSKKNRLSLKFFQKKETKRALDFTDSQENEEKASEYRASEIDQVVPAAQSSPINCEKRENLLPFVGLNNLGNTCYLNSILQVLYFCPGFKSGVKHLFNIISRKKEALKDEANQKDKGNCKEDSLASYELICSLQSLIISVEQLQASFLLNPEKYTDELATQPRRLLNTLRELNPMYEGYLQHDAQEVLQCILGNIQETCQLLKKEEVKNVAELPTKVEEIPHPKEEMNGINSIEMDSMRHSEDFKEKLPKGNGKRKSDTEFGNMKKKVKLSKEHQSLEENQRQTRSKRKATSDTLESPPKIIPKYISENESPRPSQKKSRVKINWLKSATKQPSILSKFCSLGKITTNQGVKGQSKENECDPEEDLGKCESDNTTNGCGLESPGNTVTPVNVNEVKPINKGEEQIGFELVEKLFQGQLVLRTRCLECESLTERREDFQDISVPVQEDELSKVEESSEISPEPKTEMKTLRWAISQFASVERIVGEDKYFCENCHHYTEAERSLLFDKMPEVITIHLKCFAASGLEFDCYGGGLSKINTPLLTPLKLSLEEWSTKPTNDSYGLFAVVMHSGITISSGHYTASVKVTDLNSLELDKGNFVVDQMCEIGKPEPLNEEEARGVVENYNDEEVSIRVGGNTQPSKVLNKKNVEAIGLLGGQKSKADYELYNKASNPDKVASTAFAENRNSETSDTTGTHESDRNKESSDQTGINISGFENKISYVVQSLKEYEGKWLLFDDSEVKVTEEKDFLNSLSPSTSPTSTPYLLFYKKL
Chain of Glucocorticoid receptor (Homo sapiens) (P04150 whole entry, looked up, the tested form may be a part): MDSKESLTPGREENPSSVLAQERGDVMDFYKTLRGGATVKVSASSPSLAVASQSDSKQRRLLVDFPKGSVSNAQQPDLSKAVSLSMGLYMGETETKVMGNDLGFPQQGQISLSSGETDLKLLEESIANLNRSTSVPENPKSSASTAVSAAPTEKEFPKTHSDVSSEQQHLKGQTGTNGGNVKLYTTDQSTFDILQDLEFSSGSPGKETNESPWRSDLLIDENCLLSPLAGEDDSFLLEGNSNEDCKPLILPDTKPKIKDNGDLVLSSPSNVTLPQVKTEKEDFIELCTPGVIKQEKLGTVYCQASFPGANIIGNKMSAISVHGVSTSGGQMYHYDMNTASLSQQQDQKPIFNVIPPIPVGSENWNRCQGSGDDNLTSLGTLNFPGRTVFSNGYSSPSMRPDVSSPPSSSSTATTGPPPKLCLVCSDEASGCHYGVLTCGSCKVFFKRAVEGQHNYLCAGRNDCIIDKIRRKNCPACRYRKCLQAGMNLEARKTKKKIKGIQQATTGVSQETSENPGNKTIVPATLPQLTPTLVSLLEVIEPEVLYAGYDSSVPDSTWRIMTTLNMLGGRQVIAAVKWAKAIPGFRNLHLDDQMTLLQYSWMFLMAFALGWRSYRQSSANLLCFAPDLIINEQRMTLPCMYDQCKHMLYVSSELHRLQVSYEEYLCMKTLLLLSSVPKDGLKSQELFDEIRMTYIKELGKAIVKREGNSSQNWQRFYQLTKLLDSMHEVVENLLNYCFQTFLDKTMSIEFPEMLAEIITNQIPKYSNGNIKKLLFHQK
Chain of Lysosomal acid glucosylceramidase (Homo sapiens) (P04062 whole entry, looked up): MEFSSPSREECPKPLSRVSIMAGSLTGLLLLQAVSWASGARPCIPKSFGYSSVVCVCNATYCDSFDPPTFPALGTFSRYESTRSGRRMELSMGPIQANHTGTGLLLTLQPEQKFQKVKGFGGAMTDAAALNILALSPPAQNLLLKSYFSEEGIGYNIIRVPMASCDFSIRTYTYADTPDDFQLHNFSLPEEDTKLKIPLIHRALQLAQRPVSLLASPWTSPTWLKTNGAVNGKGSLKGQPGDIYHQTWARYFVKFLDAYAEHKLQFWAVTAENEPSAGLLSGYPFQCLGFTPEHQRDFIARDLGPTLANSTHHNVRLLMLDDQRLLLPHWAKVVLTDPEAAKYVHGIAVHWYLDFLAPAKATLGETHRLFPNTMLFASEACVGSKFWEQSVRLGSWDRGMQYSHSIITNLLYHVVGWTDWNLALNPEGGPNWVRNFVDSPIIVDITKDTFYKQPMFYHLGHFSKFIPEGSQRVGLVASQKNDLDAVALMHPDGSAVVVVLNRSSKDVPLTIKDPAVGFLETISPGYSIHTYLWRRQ
Chain of 3',5'-cyclic-AMP phosphodiesterase 4B (Homo sapiens) (Q07343 whole entry, looked up): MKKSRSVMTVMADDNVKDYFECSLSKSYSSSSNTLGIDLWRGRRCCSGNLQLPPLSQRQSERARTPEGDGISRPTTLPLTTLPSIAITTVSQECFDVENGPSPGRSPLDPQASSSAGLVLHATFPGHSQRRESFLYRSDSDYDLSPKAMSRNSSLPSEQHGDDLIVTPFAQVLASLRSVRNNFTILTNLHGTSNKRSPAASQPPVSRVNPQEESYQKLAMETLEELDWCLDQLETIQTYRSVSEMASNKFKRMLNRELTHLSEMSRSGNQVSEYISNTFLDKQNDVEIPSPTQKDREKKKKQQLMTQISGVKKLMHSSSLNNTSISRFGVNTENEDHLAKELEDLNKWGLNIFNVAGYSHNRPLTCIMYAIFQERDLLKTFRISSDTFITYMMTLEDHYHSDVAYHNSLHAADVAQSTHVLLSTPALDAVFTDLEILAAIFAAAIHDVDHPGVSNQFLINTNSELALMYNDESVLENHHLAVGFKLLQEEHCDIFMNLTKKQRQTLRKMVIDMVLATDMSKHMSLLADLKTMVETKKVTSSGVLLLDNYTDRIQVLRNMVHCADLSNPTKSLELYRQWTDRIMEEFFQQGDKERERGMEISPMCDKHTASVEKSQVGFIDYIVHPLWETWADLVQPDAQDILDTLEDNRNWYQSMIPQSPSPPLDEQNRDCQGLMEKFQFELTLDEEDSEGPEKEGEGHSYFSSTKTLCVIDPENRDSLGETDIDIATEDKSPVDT
Chain of Dual specificity protein kinase CLK4 (Homo sapiens) (Q9HAZ1 whole entry, looked up): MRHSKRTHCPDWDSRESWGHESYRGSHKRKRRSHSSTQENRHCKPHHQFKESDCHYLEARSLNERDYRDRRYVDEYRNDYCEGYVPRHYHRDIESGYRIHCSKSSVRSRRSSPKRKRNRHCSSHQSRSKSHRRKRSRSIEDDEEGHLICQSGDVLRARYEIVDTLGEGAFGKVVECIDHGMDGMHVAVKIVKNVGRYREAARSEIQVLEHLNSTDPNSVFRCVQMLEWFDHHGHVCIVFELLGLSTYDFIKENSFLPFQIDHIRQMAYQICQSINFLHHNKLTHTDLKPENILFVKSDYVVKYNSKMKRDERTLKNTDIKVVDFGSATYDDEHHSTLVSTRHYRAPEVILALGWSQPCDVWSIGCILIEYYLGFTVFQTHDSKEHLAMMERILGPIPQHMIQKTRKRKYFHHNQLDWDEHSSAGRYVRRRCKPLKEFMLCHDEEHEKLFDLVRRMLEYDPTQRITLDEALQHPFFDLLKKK

COCCn1c(=O)c(-c2ccc(OC)cc2)nc2cnc(N3CCOCC3)nc21
inactive: Potency [1] > 11.4 µM | activity change, negative = inhibition [2] -13.6% | activity change, negative = inhibition [3] 8.4% | activity, negative = inhibition [4] 25.9% | Potency [5] > 9.22 µM | Potency [6] > 46 µM | Potency [7] | Potency [8] | Potency [9] | Potency [10] | Potency [11] | Potency [12] | outcome [13]

Cc1noc(C)c1-c1nccc(N(C)Cc2ccco2)n1
inactive: Potency [1] > 11.4 µM | activity change, negative = inhibition [2] 6.47% | activity change, negative = inhibition [3] -3.01% | activity, negative = inhibition [4] 3.88% | Potency [5] > 46 µM | Potency [6] > 46 µM | Potency [7] | Potency [8] | Potency [14] | Potency [9] | Potency [10] | Potency [11] | Potency [12] | outcome [13]

Cc1nc2cnc(Oc3ccccc3)nc2n(Cc2cccs2)c1=O
inactive: Potency [1] > 11.4 µM | activity change, negative = inhibition [2] -17.8% | activity change, negative = inhibition [3] 20.1% | activity, negative = inhibition [4] -0.465% | Potency [5] > 9.22 µM | Potency [6] > 46 µM | Potency [7] | Potency [8] | Potency [14] | Potency [9] | Potency [10] | Potency [11] | outcome [13]

FC(F)(F)c1ccccc1-c1cncnc1-n1ccnc1
inactive: Potency [1] > 11.4 µM | activity change, negative = inhibition [2] -6.84% | activity change, negative = inhibition [3] -7.53% | activity, negative = inhibition [4] 3.29% | Potency [5] > 46 µM | Potency [6] > 46 µM | Potency [7] | Potency [8] | Potency [9] | Potency [10] | Potency [11] | Potency [12] | outcome [13]

COc1ncc2nc(-c3ccccc3)c(=O)n(CCC#N)c2n1
inactive: Potency [1] > 11.4 µM | activity change, negative = inhibition [2] -23.7% | activity change, negative = inhibition [3] -5.79% | activity, negative = inhibition [4] -14.9% | Potency [5] > 9.22 µM | Potency [6] > 46 µM | Potency [7] | Potency [8] | Potency [9] | Potency [10] | Potency [11] | Potency [12] | outcome [13]

COc1ccccc1-c1cncnc1Nc1ccccc1
inactive: Potency [1] > 11.4 µM | activity change, negative = inhibition [2] -6.14% | activity change, negative = inhibition [3] -4.57% | activity, negative = inhibition [4] 5.08% | Potency [5] > 46 µM | Potency [6] > 46 µM | Potency [7] | Potency [8] | Potency [9] | Potency [10] | Potency [11] | Potency [12] | outcome [13]

COc1cccc(Cn2c(=O)c(-c3ccccc3)nc3cncnc32)c1
inactive: Potency [1] > 11.4 µM | activity change, negative = inhibition [2] -16.5% | activity change, negative = inhibition [3] -5.39% | activity, negative = inhibition [4] -11.9% | Potency [5] > 9.22 µM | Potency [6] > 46 µM | Potency [7] | Potency [8] | Potency [9] | Potency [10] | Potency [11] | Potency [12] | outcome [13]

O=c1c(-c2ccc(F)cc2)nc2cncnc2n1Cc1ccc(F)cc1
inactive: Potency [1] > 11.4 µM | activity change, negative = inhibition [2] -9.76% | activity change, negative = inhibition [3] -10% | activity, negative = inhibition [4] -2.38% | Potency [5] > 9.22 µM | Potency [6] > 46 µM | Potency [7] | Potency [8] | Potency [9] | Potency [10] | Potency [11] | Potency [12] | outcome [13]

FC(F)(F)c1ccccc1-c1cncnc1NCc1ccccc1
inactive: Potency [1] > 11.4 µM | activity change, negative = inhibition [2] -12.5% | activity change, negative = inhibition [3] -25.7% | activity, negative = inhibition [4] 8.04% | Potency [6] > 46 µM | Potency [7] | Potency [9] | Potency [10] | Potency [11] | Potency [12] | outcome [13]

Cc1cnc(CNc2ncncc2-c2cccc(NS(C)(=O)=O)c2)cn1
inactive: Potency [1] > 11.4 µM | activity change, negative = inhibition [2] 3.85% | activity change, negative = inhibition [3] -0.565% | activity, negative = inhibition [4] 13.1% | Potency [5] > 46 µM | Potency [6] > 46 µM | Potency [7] | Potency [8] | Potency [14] | Potency [9] | Potency [10] | Potency [11] | Potency [12] | outcome [13]

CN1CCN(c2ncncc2-c2cccnc2)CC1
inactive: Potency [1] > 11.4 µM | activity change, negative = inhibition [2] 2.82% | activity change, negative = inhibition [3] -6.42% | activity, negative = inhibition [4] -20.2% | Potency [5] > 46 µM | Potency [6] > 46 µM | Potency [7] | Potency [8] | Potency [14] | Potency [9] | Potency [10] | Potency [11] | Potency [12] | outcome [13]

COc1ncc2nc(-c3ccc(Cl)cc3)c(=O)n(CCC#N)c2n1
inactive: Potency [1] > 11.4 µM | activity change, negative = inhibition [2] -9.68% | activity change, negative = inhibition [3] 3.96% | activity, negative = inhibition [4] -4.68% | Potency [5] > 9.22 µM | Potency [6] > 46 µM | Potency [7] | Potency [8] | Potency [9] | Potency [10] | Potency [11] | Potency [12] | outcome [13]

COc1ccc(-n2c(=O)c(-c3ccc(F)c(F)c3)nc3cncnc32)cc1
inactive: Potency [1] > 11.4 µM | activity change, negative = inhibition [2] -1.43% | activity change, negative = inhibition [3] 1.94% | activity, negative = inhibition [4] -16.2% | Potency [5] > 9.22 µM | Potency [6] > 46 µM | Potency [7] | Potency [8] | Potency [9] | Potency [10] | Potency [11] | Potency [12] | outcome [13]
